{"source": "PubChem BioAssay AID1851", "about": "(National Center for Advancing Translational Sciences (NCATS), 2009)", "note": "Among all 16,000 compounds or so, about 5,700 (36%) were called active. Another 24% or so got no clear call; they are omitted. The list shows a part of the results. Values without a mark were called inactive. Calls follow the shape of the dose curve; as a rule, active = well fitted curve in the direction sought with a large enough effect; inconclusive = small, poorly fitted or top-dose-only effect, or effect the other way; inactive = no such curve, though single readings can be large or run the other way. % is scaled to controls: 0 for no effect and ±100 for the full control effect."}
{"molecular_target": "Cytochrome P450 1A2 (Homo sapiens) (UniProt P05177)", "sequence (P05177 whole entry, looked up)": "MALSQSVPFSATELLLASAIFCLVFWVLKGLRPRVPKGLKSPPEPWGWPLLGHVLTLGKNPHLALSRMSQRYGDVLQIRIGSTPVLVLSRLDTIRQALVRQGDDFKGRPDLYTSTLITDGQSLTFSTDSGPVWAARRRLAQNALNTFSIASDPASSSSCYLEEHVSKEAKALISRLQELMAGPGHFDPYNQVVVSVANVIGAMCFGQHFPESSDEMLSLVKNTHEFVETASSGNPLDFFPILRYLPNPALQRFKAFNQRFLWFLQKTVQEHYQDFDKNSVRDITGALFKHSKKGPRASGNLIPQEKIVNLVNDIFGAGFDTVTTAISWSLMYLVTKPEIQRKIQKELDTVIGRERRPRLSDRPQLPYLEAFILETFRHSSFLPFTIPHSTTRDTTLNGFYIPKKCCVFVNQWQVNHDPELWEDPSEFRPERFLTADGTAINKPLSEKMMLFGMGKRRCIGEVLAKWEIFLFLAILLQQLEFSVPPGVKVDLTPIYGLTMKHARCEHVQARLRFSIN", "test": "Cytochrome panel assay with activity outcomes", "details": "recombinant CYP, pro-luciferin dealkylation, luminescence, p450-cyp1a2; series mostly up to 57.1 µM"}
{"smiles": "c1ccc2cc(-c3csnn3)ccc2c1", "AC50": "0.112 µM (active)"}
{"smiles": "CCN(CC)C(=O)CSc1nc(O)cc(=O)n1CC", "AC50": "inactive"}
{"smiles": "CC(=O)NCCn1c(SCC(=O)NCc2ccco2)nc2ccccc2c1=O", "AC50": "inactive"}
{"smiles": "CC(=O)Nc1cc(C(F)(F)F)ccc1Oc1cccc(Br)c1", "AC50": "10 µM (active)"}
{"smiles": "COC(=O)C/C=C\\[C@@H](C)[C@@H](/C=N\\OC[C@@H](O)COCc1ccco1)NS(=O)(=O)c1ccc(C)cc1", "activity, negative = inhibition": "3.98% [at 11.4 µM]"}
{"smiles": "COc1ccccc1NC(=O)CC1COc2ccccc2O1", "note": "(configuration not stated)", "AC50": "7.08 µM (active)"}
{"smiles": "COC(=O)N1CCC2(CC1)CN(c1ccccn1)C2", "AC50": "inactive"}
{"smiles": "COC(=O)C[C@@H]1O[C@H]1[C@H](C)[C@@H](OC)C(C)C", "activity, negative = inhibition": "-6.59% [at 11.4 µM]"}
{"smiles": "O=C(O)CCSC1=NCCN1", "activity, negative = inhibition": "-7.93% [at 11.4 µM]"}
{"smiles": "Cc1ccccc1-n1nc2c(c1NC(=O)c1ccc(S(=O)(=O)N(C)C)cc1)CSC2", "AC50": "inactive"}
{"smiles": "COc1ccc(N2C(=O)NC3CC2(C)Oc2ccccc23)cc1OC", "note": "(configuration not stated)", "AC50": "inactive"}
{"smiles": "CCOC(=O)C1=C(C)NC2=C(C(=O)C(C(=O)OCC)C(c3ccc(OC)cc3)C2)C1c1ccccn1", "note": "(configuration not stated)", "AC50": "inactive"}
{"smiles": "CCOc1ccc(/C(O)=C2/C(=O)C(=O)N(CCCn3ccnc3)C2c2cccs2)cc1Cl", "note": "(configuration not stated)", "AC50": "15.8 µM (active)"}
{"smiles": "CC1=CC(C)(C)NC(=S)N1c1cccc(C)c1", "AC50": "inactive"}
{"smiles": "COCc1c(C(=O)OCC(=O)N2c3ccccc3NC(=O)C2(C)C)oc2ccccc12", "AC50": "0.562 µM (active)"}
{"smiles": "COc1ccccc1-c1c(C(F)(F)F)oc2cc(OC(=O)c3cccc([N+](=O)[O-])c3C)ccc2c1=O", "AC50": "inactive"}
{"smiles": "Cc1ccc(/C(O)=C2/C(=O)C(=O)N(CCCn3ccnc3)C2c2ccccn2)cc1", "note": "(configuration not stated)", "AC50": "inactive"}
{"smiles": "COc1cccc(C(=O)Nc2cc(C(F)(F)F)ccc2Cl)c1", "AC50": "2.51 µM (active)"}
{"smiles": "CCOC(=O)Cn1c(CN(Cc2ccccc2)Cc2ccccc2)nc2c1c(=O)[nH]c(=O)n2C", "AC50": "inactive"}
{"smiles": "COc1ccccc1OCCCCCc1c(C)n[nH]c1C", "AC50": "1.78 µM (active)"}
{"smiles": "O=C(Cc1ccccc1)N/N=C/c1cc(Br)c(Br)o1", "AC50": "2.24 µM (active)"}
{"smiles": "COc1ccc(C2c3c(ncn(CCN4CCOCC4)c3=N)Oc3ccc4ccccc4c32)cc1OC", "note": "(configuration not stated)", "AC50": "inactive"}
{"smiles": "CN1C(=O)NC(c2ccc(O)cc2)C(C(=O)c2cccs2)C1(O)C(F)(F)F", "note": "(configuration not stated)", "AC50": "inactive"}
{"smiles": "COc1ccccc1NC(=O)N1CCC(c2nnc(SCC(N)=O)n2C)CC1", "AC50": "inactive"}
{"smiles": "CN(C)c1oc(-c2ccccc2)nc1C#N", "AC50": "3.16 µM (active)"}
{"smiles": "O=S(=O)(NC1CCN(Cc2ccccc2)CC1)c1cccc2cccnc12", "AC50": "inactive"}
{"smiles": "CCNc1ncc2nc(-c3cn(C)c4ccccc34)c(=O)n(CCC#N)c2n1", "AC50": "5.01 µM (active)"}
{"smiles": "COc1nc(C)nc(Cl)c1NC1=NCCN1", "AC50": "inactive"}
{"smiles": "CCc1ccc(Nc2ncccc2C#N)cc1", "AC50": "1.26 µM (active)"}
{"smiles": "COc1ccc(S(=O)(=O)N2CC3CCCN3c3ccc(C(F)(F)F)cc32)cc1", "note": "(configuration not stated)", "AC50": "12.6 µM (active)"}
{"smiles": "Cc1nc2cnc(Nc3ccccc3)nc2n(C)c1=O", "AC50": "1.26 µM (active)"}
{"smiles": "NNc1nncc2ccccc12", "AC50": "1 µM (active)"}
{"smiles": "Cc1cnc(CNc2nc(-c3ccc(N(C)C)cc3)nc3ccccc23)cn1", "AC50": "3.16 µM (active)"}
{"smiles": "O=c1cc(N2CCCCC2)c(-c2ccccc2)nn1Cc1ccccc1Cl", "AC50": "1.26 µM (active)"}
{"smiles": "O=C(NNC(=O)c1ccccc1)C(=O)N1CCCCC1", "AC50": "inactive"}
{"smiles": "CCOC(=O)C1CCCN(C/C=C/c2ccccc2[N+](=O)[O-])C1", "note": "(configuration not stated)", "AC50": "4.47 µM (active)"}
{"smiles": "CNc1cc(OC)c(C(=O)N[C@@H]2CCN(Cc3ccccc3)[C@H]2C)cc1Cl", "AC50": "31.6 µM (active)"}
{"smiles": "COc1cc([N+](=O)[O-])ccc1NC(=O)CCCOc1cccc(C)c1", "AC50": "7.94 µM (active)"}
{"smiles": "O=C(c1ccncc1)N1CCC2(CC1)CN(c1ccc(-c3ccccc3)cc1)C2", "AC50": "inactive"}
{"smiles": "O=C(Cc1ccccc1)N/N=C\\c1ccc(Br)o1", "AC50": "4.47 µM (active)"}
{"smiles": "Cc1cc(C(F)(F)F)n2nc(-c3cnn(C)c3C(F)(F)F)c(Cl)c2n1", "AC50": "0.178 µM (active)"}
{"smiles": "Nc1ccc(S(=O)(=O)NC(=O)c2ccccc2)cc1", "activity, negative = inhibition": "-3.88% [at 25.6 µM]"}
{"smiles": "COC(=O)C/C=C\\[C@@H](C)[C@@H](CO)NS(=O)(=O)c1ccc(C)cc1", "activity, negative = inhibition": "-0.334% [at 11.4 µM]"}
{"smiles": "OCCNc1nc2ccccc2[nH]1", "AC50": "inactive"}
{"smiles": "NCCCCCCCCCCN", "AC50": "inactive"}
{"smiles": "CCCn1nc2cc(C(=O)NCCCCc3ccccc3)ccc2c1OCC", "AC50": "inactive"}
{"smiles": "Cc1c(NC(=O)CSc2nnnn2C)c(=O)n(-c2ccccc2)n1C", "AC50": "inactive"}
{"smiles": "O=C(NCCCN1CCOCC1)c1cc(C(=O)C2CC2)c[nH]1", "AC50": "17.8 µM (active)"}
{"smiles": "CCOc1cc(C)ccc1OCc1nnc(SCC(=O)c2cccc([N+](=O)[O-])c2)n1CC", "AC50": "inactive"}
{"smiles": "COC(=O)N1CCC2(CCCN(C(=O)Nc3cccc(F)c3)C2)CC1", "AC50": "inactive"}
{"smiles": "N[C@@H](CS(=O)O)C(=O)O", "AC50": "inactive"}
{"smiles": "Cc1onc(-c2ccccc2Cl)c1C(=O)Nc1nnc(Cc2ccc(Cl)cc2)s1", "AC50": "inactive"}
{"smiles": "CCCC(=O)N1CCN(c2ccc(NC(=O)c3sc4ccccc4c3Cl)cc2)CC1", "AC50": "inactive"}
{"smiles": "COC(=O)c1ccc(-n2cncn2)c(F)c1", "AC50": "0.708 µM (active)"}
{"smiles": "C/C(CCN1CCCCc2nc(C)c(C)cc21)=N\\OC[C@@H](C)[C@H](OCc1ccccc1)C(C)C", "activity, negative = inhibition": "-4.06% [at 11.4 µM]"}
{"smiles": "Cc1ccc(S(=O)(=O)Nc2nc(C)c(NC(=O)Nc3ccc(Cl)cc3Cl)s2)cc1", "AC50": "inactive"}
{"smiles": "COc1ccc2c(c1)CCCC21NC(=O)N(CC(N)=O)C1=O", "note": "(configuration not stated)", "AC50": "inactive"}
{"smiles": "CC(=O)N[C@@H](C(=O)O)C(C)(C)SN=O", "AC50": "inactive"}
{"smiles": "CC(C)NCCCOc1ccc(Cl)cc1Br", "AC50": "0.631 µM (active)"}
{"smiles": "Nc1nc(Sc2ccc([N+](=O)[O-])c3nonc23)c2[nH]cnc2n1", "activity, negative = inhibition": "-26.1% [at 2.29 µM]"}
{"smiles": "O=c1c(-c2ccc(Cl)cc2)nc2cnc(N3CCNCC3)nc2n1Cc1cccs1", "AC50": "12.6 µM (active)"}
{"smiles": "CC1CC/C(=C\\c2ccc3c(c2)OCO3)C(=O)/C1=C/c1ccc2c(c1)OCO2", "note": "(configuration not stated)", "AC50": "3.55 µM (active)"}
{"smiles": "CNc1ccnc(-c2ccccc2C(F)(F)F)n1", "AC50": "12.6 µM (active)"}
{"smiles": "Cn1c(SC2CCCCC2=O)nnc1-c1ccncc1", "note": "(configuration not stated)", "AC50": "inactive"}
{"smiles": "CC(=O)c1sc(N)c(C(=O)OC(C)C)c1C", "AC50": "3.55 µM (active)"}
{"smiles": "CCS(=O)(=O)Nc1ccc(C2=NN(C(=O)c3ccco3)C(c3ccc(C)cc3)C2)cc1", "note": "(configuration not stated)", "AC50": "inactive"}
{"smiles": "Cc1ccc(C(=O)NC(=S)NCC2CCCO2)cc1", "note": "(configuration not stated)", "AC50": "7.08 µM (active)"}
